# Source: PubChem (several laboratories)
# MPTP inh = blocks calcium-induced mitochondrial swelling; isolated mouse mitochondria, Ca2+ swelling absorbance, 30 min; inhibition, % at 10 µM; 360,000 compounds, 1.4% hits;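 active = inhibition of 50% or more, scaled per plate between neutral and stimulator controls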;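 also: 0% = DMSO wells given calcium and 100% = 1 mM EGTA wells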
# HSP90 inh = HSP90 refolding inhibition in rabbit reticulocyte lysate | AID 1789 | 290,000 compounds, 0.91% hits | luciferase refolding luminescence, 3 h | inhibition, % at 5.6 µM;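 active = inhibition above the screen-wide mean plus 3 SD, computed separately per campaign, cut at about 16% in these data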;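 also: 0% = DMSO wells and 100% = 60 µM geldanamycin wells; inhibitors lower the luminescence because luciferase stays unfolded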
# HSF1 inh = HSF1 inhibition; activity change, negative = inhibition, % at 7.5 µM (by protocol); NIH3T3-HGL HSE-luciferase, MG132-induced, luminescence 8 h; active compounds read low; 300,000 compounds, 0.77% hits; AID 2098;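 active = more than half of replicate wells show activity change below -50%, luminescence cut by over half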;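 also: luciferase reports HSF-1 transcriptional activity via heat shock element; 0% = median of DMSO wells and -100% = zero luminescence signal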
# dFosB activator = enhances mouse delta FosB homodimer DNA binding. AID 493131. 340,000 compounds, 0.99% hits. P13346. purified delta FosB, TAMRA-CDK5 oligo fluorescence polarization; percent of positive-control signal above neutral wells. activation, % at 25 µM;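 active = mean activation above about 17%, with every replicate also reaching it, limit read from the data, passing the limit was not always enough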
# Target sequence (P13346 whole entry, looked up): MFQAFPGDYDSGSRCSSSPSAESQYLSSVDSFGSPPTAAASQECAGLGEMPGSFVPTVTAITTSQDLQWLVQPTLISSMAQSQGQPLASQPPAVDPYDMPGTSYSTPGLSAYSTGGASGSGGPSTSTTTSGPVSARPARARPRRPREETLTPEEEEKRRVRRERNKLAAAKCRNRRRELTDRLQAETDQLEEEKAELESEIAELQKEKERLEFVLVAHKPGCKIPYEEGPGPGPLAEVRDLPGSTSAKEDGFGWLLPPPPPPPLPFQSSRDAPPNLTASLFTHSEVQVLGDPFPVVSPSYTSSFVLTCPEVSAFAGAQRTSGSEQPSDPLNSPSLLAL
# HSF-1 act = increases HSF-1 driven luciferase reporter signal. NIH3T3-HGL HSF-1 luciferase reporter, MG132, 8 h; 100% = twice DMSO control signal. 300,000 compounds, 1.7% hits. activation, % at 9 µM;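 active = mean replicate activation of at least 50% with a set share of replicates each reaching 50%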;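 also: 0% = median of the neutral control wells and 100% = twice that signal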
# Platelet DG rel = platelet dense granule release activity. 300,000 compounds, 0.22% hits. inhibition, %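 (compounds screened at 7.5 µM in platelet-rich plasma)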. human platelet-rich plasma, SFLLRN dense granule ATP release, luminescence. AID 1663;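 active = mean replicate score, as percent of positive control, at or above 50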
# An asterisk follows results filed as active; ? = inconclusive; / = no result given. A selection: hits, their analogues and other compounds. The true share with any hit is near 4.9%.
SMILES,MPTP inh,HSP90 inh,HSF1 inh,dFosB activator,HSF-1 act,Platelet DG rel
NCc1cc2c3c(c1)CCCN3CCC2,-1,0,3,40*,-5,-2
CCOc1cc(/C=C2/SC(=S)N(CC3CCCO3)C2=O)ccc1O (stereo not drawn),4,2,28,0,73*,5
NC(=O)C1CCN(C(=O)CCSc2ccc(Cl)cc2)CC1,-1,-1,13,-5,20,5
CCCSc1nnc2n(-c3ccccc3OC)c(=O)c3c4c(sc3n12)CCC4,-2,4,21,0,59*,2
O=C(c1nnsc1S(=O)(=O)c1ccc(Cl)cc1)N1CCOCC1,-1,2,-80*,-3,-81,-1
O=C1N=c2ccccc2=C1c1c(O)n(-c2cccc(F)c2)[nH]c1=O,21,2,-9,0,4,-1
Cc1ccc(C2CN=NC23CCc2ccccc2C3=O)cc1 (stereo not drawn),2,17*,5,-5,12,-2
CCOc1ccc(-c2nnc(-c3ccncc3)o2)cc1,0,0,16,-16,52*,2
Cc1ccc(C)n1-c1ccc(C(=O)NN)cc1,-11,2,-2,-13,7,-4
COc1ccc(C(C(=O)NC(C)(C)C)N(CCc2ccccc2)C(=O)CCC(=O)Nc2cc(C)on2)cc1 (stereo not drawn),2,-3,16,-8,32,2
O=C(Nc1ccc(F)cc1)c1ccc(CSc2ccccc2)o1,15,0,10,-16,18,11
O=C(N/N=C/c1ccccc1F)c1csc2c1CCCC2,-1,1,46,-6,65*,0
COc1cccc(N2CCN(C(=S)Nc3cc(C)cc(C)c3)CC2)c1,3,3,-52*,-2,-64,-2
CN(C)c1ccc(S(=O)(=O)N2CCCCC2)cc1NC(=O)COc1ccccc1F,0,1,8,-6,9,18
O=C(Nc1ccc(C(=O)N2CCOCC2)cc1)c1cnn2c(C(F)F)cc(-c3ccccc3)nc12,0,2,13,-27,54*,5
c1ccc(CN2CCC(Nc3nc(-c4cccs4)nc4ccccc34)CC2)cc1,6,5,16,0,26,2
O=C1Nc2ccccc2N=C(c2ccc3c(c2)OCO3)C1N(C(=O)c1ccc2ccccc2c1)C1CC1 (stereo not drawn),0,/,/,/,/,/
Cc1cncn1CCc1nc2c3ccccc3nc(SCC(=O)Nc3cccc(Cl)c3)n2n1,1,4,6,-6,42,15
CCOC(=O)Cc1csc(NC(=O)Cc2cccs2)n1,1,-2,8,-1,6,1
CCN(CC)CCn1c(=O)n(-c2ccc(Cl)cc2)c(=O)c2c3c(sc21)CN(C)CC3,13,4,6,-4,1,-3
COc1ccc(C(=O)CC(=O)C(=O)NCCc2cccc(C)c2)cc1,-2,-5,39,-2,70*,6
COc1ccc(CNC(=O)CSc2nc(-c3ccccc3)cc(-c3cccs3)c2C#N)cc1,10,-2,-5,?,-4,3
CC(=O)Nc1ccc(SCC(=O)c2cc(C)n(-c3ccccc3)c2C)cc1,0,1,-68*,-5,-74,-4
COc1cccc(NC=C2C(=O)OC3(CCCCC3)OC2=O)c1,-2,7,28,-5,59*,6
Cc1ccc(NC(=S)NNc2ncc(C(F)(F)F)cc2Cl)c(C)c1,13,0,2,-5,3,/
SMILES,MPTP inh,HSP90 inh,HSF1 inh,dFosB activator,HSF-1 act,Platelet DG rel
CCOc1ccc(CSc2nc(C)cc(COC)c2C#N)cc1OCC,0,1,-5,-5,1,-1
Cc1cccc(C)c1NC(=O)CS(=O)CC(=O)NCC1OCCc2ccccc21 (stereo not drawn),-2,-1,-1,-8,-14,-37
CCCCNC(=S)NC(=O)c1ccc([N+](=O)[O-])cc1,-2,-2,2,0,14,1
Cc1cc(C)n(-c2nc3ccccc3nc2N2CCN(C(=O)c3ccccc3)CC2)n1,0,-2,21,-8,52*,-16
COc1ccc(OC)c(NC(=O)COC(=O)CSc2ccc(Cl)cc2)c1,-1,1,-1,-2,-9,-8
O=C(O)/C=C\C(=O)Nc1ccccc1C#Cc1ccc(Br)cc1,0,-3,14,2,56*,10
Cc1ccc(NC(=O)Nc2ccc(Cl)c(Cl)c2)nc1,-1,0,28,7,53*,22
Cc1ccc(-n2c(C)cc(C(=O)CSc3nncs3)c2C)cc1,5,1,39,-1,67*,1
CCCCC(=O)Nc1cccc(NC(=O)c2ccc(Br)cc2)c1,-2,-1,6,1,-10,4
COc1ccc(C2=NN(C(=O)c3ccco3)C(c3ccco3)C2)cc1OC (stereo not drawn),-2,1,32,6,62*,-4
COc1ccc(OCc2cc(C(=O)N(C)C3CCOCC3)no2)c2ccccc12,-1,2,17,-6,30,4
COc1ccc(N=Nc2ccc(CO)cc2)cc1,3,/,26,0,72*,2
CC(=O)N1CCN(C(C)=O)c2ccccc21,0,/,/,-4,/,/
O=C(C=Cc1ccccc1)c1ccc([N+](=O)[O-])cc1,-2,/,/,3,/,/
CN(C)/C=N/c1cnc(C(=O)c2ccc(Cl)cc2)n1C,-1,0,30,-7,62*,/
O=C(Nc1nc2c(F)cc(F)cc2s1)c1ccccn1,0,2,348,-10,423*,-27
Nc1ccc(N2CCOCC2)cc1C(F)(F)F,1,-1,-11,-10,-11,-3
COc1ccc(C(=O)Oc2ccc(/C=N/O)cc2)cc1,1,-1,-64*,-6,-71,3
CCN(CC(=O)Nc1ccc(OC)cc1)C(=O)c1ccc2c(=O)n3c(nc2c1)CCC3,-1,/,/,6,/,/
O=C(Nc1cccc(F)c1)N1CCCC(CNS(=O)(=O)Cc2ccccc2)C1 (stereo not drawn),2,-2,-2,-2,-6,3
CCC(=O)c1ccc(OCC(O)CNC2CCCC2)cc1 (stereo not drawn),0,-2,-7,16*,-7,9
CCOc1cccc(-c2c(C(=O)N/N=C/c3ccc(C)o3)nnn2-c2nonc2N)c1,-3,-2,-68*,-7,-74,25
COCCNC(=O)CN(C(=O)CCC(=O)Nc1nccs1)c1ccc2c(c1)OCO2,0,0,-11,-2,-13,10
O=C(c1cc(-c2ccc(F)cc2)on1)N1CCCC1,-2,7,29,3,62*,5
